According to article PMC5540273 (PLoS ONE, 2017):

Tested on: CAMK2B
Conditions: concentration: 1 μM, replicates: in singlicate; n = 1
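Further: KINOMEscan kinase panel screen.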

In order of falling “%Inh” value:
1. COc1cc2ncn(-c3cc(OCc4ccncc4Br)c(C(N)=O)s3)c2cc1OC [GW854278]  46%
2. CCc1ccc(-c2ccc3c(c2)-c2nn(C)cc2S(=O)(=O)N3C)cc1  19%
3. C[C@@H]1CC[C@H](C(=O)NC2CCCCC2)CN1c1cc(-c2ccc3c(N)n[nH]c3c2)nc(N)n1 [GSK2291363]  16%
4. Cc1nc(N(C)[C@H]2CN(C(=O)CC#N)CC[C@H]2C)c2cc[nH]c2n1  5%
5. CCS(=O)c1ccc(-c2coc3ccc(-c4nnc(C)o4)cc23)cc1 (stereo not drawn)  3%
6. Cc1cc(Nc2nc(-c3cccc(C)n3)nc3ccccc23)ccn1 [GW872411]  0%
7. Cc1nnc(-c2ccc(C)c(-c3ccc(C(=O)O)cc3)c2)o1 [GW608005]  0%
8. COc1cc(Nc2ccnc3ccc(C(F)(F)F)cc23)cc(OC)c1OC [GW577382]  0%
9. FC(F)(F)c1ccc(-c2ncn(CCCN3CCOCC3)c2-c2ccncc2)cc1 [SB-217780]  0%
10. Cl.c1ccc(Cn2cnc3cc(Nc4ncnc5ccccc45)ccc32)cc1 [GW272142]  0%
11. Cc1ccc(-c2ccc3c(ccc4sc5c(c43)NC[C@@H](C)N=C5N(C)C)n2)cn1  0%
12. Cl.NS(=O)(=O)c1cccc(Nc2cc(-c3ccc(F)cc3)n[nH]2)c1 [GW824645]  0%
13. O=C(Nc1ccc2c(c1)OCO2)NC1CCN(c2ccnc(NCc3ccc(F)cc3)n2)CC1 [GSK1379859]  0%
14. CCCC(=O)Nc1n[nH]c2ncc(-c3cccc4ccccc34)cc12 [SB-642057]  0%
15. COC(=O)c1c(-c2ccccc2)c2cc(C)ccc2c(=O)n1Cc1ccccc1  0%
16. Cc1ccc(Oc2ccc(Nc3ncnc4cc[nH]c34)cc2C)cn1  0%
17. COc1cc2ncn(-c3cc(OCCCc4ccccc4)c(C(N)=O)s3)c2cc1OC [GSK205189]  0%
18. O=C1NC(=O)C(c2ccccc2)=C1Nc1cccc(O)c1 [SB-390534]  0%
19. CN1C(=O)C(Nc2ccccc2)=C(c2ccccc2)C1=O [SB-300079]  0%
20. COc1ccc(-n2cnc3c(N)ncnc32)cc1 [SKF-97236]  0%
21. COc1ccc(Nc2nccc(N3CCC(NS(=O)(=O)c4ccc(NC(C)=O)cc4)C3)n2)cc1 (stereo not drawn) [GSK1379729]  0%
22. Nc1ncnc2c1ncn2-c1cccc2ccccc12 [SKF-97184]  0%
23. Nc1nc(-c2ccccc2F)c(-c2ccnc3ccccc23)s1 [GW560459]  0%
24. CCc1nc(-c2cccc(C)c2)c(-c2ccncc2)s1  0%
25. O=c1cc(N2CCOCC2)nc2n(Cc3ccc(F)c(Cl)c3)ccn12 [GSK2297099]  0%
26. COC(=O)c1c(-c2ccccc2)c2cc(Br)ccc2c(=O)n1Cc1ccc(NC(=O)CCC(=O)O)cc1  0%
27. COc1cc2ncn(-c3cc(OCc4ccncc4)c(C(N)=O)s3)c2cc1OC [GSK336313]  0%
28. CCn1c(-c2nonc2N)nc2ccccc21 [SB-693162/GW549034]  0%
29. CCC(=O)c1c(-c2ccccc2)c2cc(Cl)ccc2c(=O)n1Cc1cc(S(C)(=O)=O)n(CC(N)=O)n1  0%
30. O=C(Nc1n[nH]c2nc(-c3ccccc3)c(Cl)cc12)C1CC1 [SB-734909]  0%
31. COc1cccc(-n2cnc3c(N)ncnc32)c1 [SKF-97416]  0%
32. CCS(=O)(=O)c1ccc(OC)c(Nc2ncc(-c3ccc(F)cc3)o2)c1.Cl [GW591947]  0%
33. COc1cc(OC)cc(-c2cc3cnc(N)nc3nc2NC(=O)NC(C)(C)C)c1  0%
34. COc1cc2nccc(Nc3ccc(OCc4ccc(NC(C)=O)cc4)cc3)c2cc1OC.Cl [GW440135]  0%
35. O=C(Nc1n[nH]c2cc(-c3ccccc3F)ccc12)C1CC1 [SB-733371]  0%
36. CN1C(=O)C(Nc2cc(Cl)c(O)c(Cl)c2)=C(c2ccc(Cl)cc2)C1=O [SB-404321]  0%

Tested on: CAMK2D
Conditions: concentration: 1 μM, replicates: in singlicate; n = 1

In order of falling “%Inh” value:
1. O=C1NC(=O)C(c2ccccc2)=C1Nc1cccc(O)c1 [SB-390534]  62%
2. COc1cc2ncn(-c3cc(OCc4ccncc4)c(C(N)=O)s3)c2cc1OC [GSK336313]  37%
3. CCc1ccc(-c2ccc3c(c2)-c2nn(C)cc2S(=O)(=O)N3C)cc1  25%
4. O=c1cc(N2CCOCC2)nc2n(Cc3ccc(F)c(Cl)c3)ccn12 [GSK2297099]  23%
5. C[C@@H]1CC[C@H](C(=O)NC2CCCCC2)CN1c1cc(-c2ccc3c(N)n[nH]c3c2)nc(N)n1 [GSK2291363]  18%
6. COc1cc2ncn(-c3cc(OCc4ccncc4Br)c(C(N)=O)s3)c2cc1OC [GW854278]  17%
7. COc1cc2ncn(-c3cc(OCCCc4ccccc4)c(C(N)=O)s3)c2cc1OC [GSK205189]  16%
8. Cl.c1ccc(Cn2cnc3cc(Nc4ncnc5ccccc45)ccc32)cc1 [GW272142]  15%
9. CCCC(=O)Nc1n[nH]c2ncc(-c3cccc4ccccc34)cc12 [SB-642057]  14%
10. COc1cccc(-n2cnc3c(N)ncnc32)c1 [SKF-97416]  12%
11. CCS(=O)(=O)c1ccc(OC)c(Nc2ncc(-c3ccc(F)cc3)o2)c1.Cl [GW591947]  12%
12. O=C(Nc1ccc2c(c1)OCO2)NC1CCN(c2ccnc(NCc3ccc(F)cc3)n2)CC1 [GSK1379859]  7%
13. COc1cc(Nc2ccnc3ccc(C(F)(F)F)cc23)cc(OC)c1OC [GW577382]  5%
14. COc1cc(OC)cc(-c2cc3cnc(N)nc3nc2NC(=O)NC(C)(C)C)c1  4%
15. COc1cc2nccc(Nc3ccc(OCc4ccc(NC(C)=O)cc4)cc3)c2cc1OC.Cl [GW440135]  4%
16. FC(F)(F)c1ccc(-c2ncn(CCCN3CCOCC3)c2-c2ccncc2)cc1 [SB-217780]  3%
17. COC(=O)c1c(-c2ccccc2)c2cc(Br)ccc2c(=O)n1Cc1ccc(NC(=O)CCC(=O)O)cc1  3%
18. Cc1cc(Nc2nc(-c3cccc(C)n3)nc3ccccc23)ccn1 [GW872411]  0%
19. Cc1nnc(-c2ccc(C)c(-c3ccc(C(=O)O)cc3)c2)o1 [GW608005]  0%
20. Cc1ccc(-c2ccc3c(ccc4sc5c(c43)NC[C@@H](C)N=C5N(C)C)n2)cn1  0%
21. Cl.NS(=O)(=O)c1cccc(Nc2cc(-c3ccc(F)cc3)n[nH]2)c1 [GW824645]  0%
22. Cc1nc(N(C)[C@H]2CN(C(=O)CC#N)CC[C@H]2C)c2cc[nH]c2n1  0%
23. COC(=O)c1c(-c2ccccc2)c2cc(C)ccc2c(=O)n1Cc1ccccc1  0%
24. Cc1ccc(Oc2ccc(Nc3ncnc4cc[nH]c34)cc2C)cn1  0%
25. CN1C(=O)C(Nc2ccccc2)=C(c2ccccc2)C1=O [SB-300079]  0%
26. COc1ccc(-n2cnc3c(N)ncnc32)cc1 [SKF-97236]  0%
27. COc1ccc(Nc2nccc(N3CCC(NS(=O)(=O)c4ccc(NC(C)=O)cc4)C3)n2)cc1 (stereo not drawn) [GSK1379729]  0%
28. Nc1ncnc2c1ncn2-c1cccc2ccccc12 [SKF-97184]  0%
29. Nc1nc(-c2ccccc2F)c(-c2ccnc3ccccc23)s1 [GW560459]  0%
30. CCc1nc(-c2cccc(C)c2)c(-c2ccncc2)s1  0%
31. CCS(=O)c1ccc(-c2coc3ccc(-c4nnc(C)o4)cc23)cc1 (stereo not drawn)  0%
32. CCn1c(-c2nonc2N)nc2ccccc21 [SB-693162/GW549034]  0%
33. CCC(=O)c1c(-c2ccccc2)c2cc(Cl)ccc2c(=O)n1Cc1cc(S(C)(=O)=O)n(CC(N)=O)n1  0%
34. O=C(Nc1n[nH]c2nc(-c3ccccc3)c(Cl)cc12)C1CC1 [SB-734909]  0%
35. O=C(Nc1n[nH]c2cc(-c3ccccc3F)ccc12)C1CC1 [SB-733371]  0%
36. CN1C(=O)C(Nc2cc(Cl)c(O)c(Cl)c2)=C(c2ccc(Cl)cc2)C1=O [SB-404321]  0%
